# Assay results taken from PubChem BioAssay (NCATS).
# Values joined by “and” are separate entries in the source; they are usually repeats but may differ in a detail not shown here. Equal entries are not always repeated. Records with an inconclusive call do not appear. A call without a number means that no potency is given here. Active and inactive are the calls of the source. Unless noted, the call rests on the fitted dose curve; in most records, active means well fitted curve in the direction sought with a large enough effect; inconclusive means small, poorly fitted or top-dose-only effect, or another doubt; inactive means no such curve, though single readings can be large; an effect the other way counts as inactive or inconclusive.
# Legend:
# [1] = target: Tyrosine-protein kinase Yes (Homo sapiens) (UniProt P07947); assay: qHTS for small molecule inhibitors of Yes1 kinase: Primary Screen (AID 686947); further: nearly all actives have a fitted effect of over 60% in size; further: potency means the concentration at half of the fitted maximal effect
# Tyrosine-protein kinase Yes (Homo sapiens), sequence (P07947 whole entry, looked up): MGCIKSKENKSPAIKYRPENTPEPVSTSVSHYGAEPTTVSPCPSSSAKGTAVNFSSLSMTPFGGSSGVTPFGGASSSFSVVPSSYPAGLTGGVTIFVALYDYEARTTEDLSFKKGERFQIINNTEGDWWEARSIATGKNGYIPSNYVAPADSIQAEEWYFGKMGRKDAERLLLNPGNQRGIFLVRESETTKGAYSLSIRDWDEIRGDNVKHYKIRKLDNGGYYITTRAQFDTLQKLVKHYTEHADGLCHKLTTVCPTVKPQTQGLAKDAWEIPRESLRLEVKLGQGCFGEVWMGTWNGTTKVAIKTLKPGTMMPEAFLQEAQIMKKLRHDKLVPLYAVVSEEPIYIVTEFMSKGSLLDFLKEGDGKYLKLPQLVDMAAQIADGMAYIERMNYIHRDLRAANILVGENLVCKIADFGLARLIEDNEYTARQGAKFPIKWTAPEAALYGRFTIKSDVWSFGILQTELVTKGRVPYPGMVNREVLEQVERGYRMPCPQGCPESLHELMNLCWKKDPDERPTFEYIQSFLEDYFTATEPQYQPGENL
# In short: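 In this qHTS format, inhibition is expressed relative to DMSO controls with enzyme (maximum) and without enzyme (minimum). The 60 min room-temperature reaction uses 0.1 mM ATP, with ADP detected by luminescence.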
# [2] = qHTS for small molecule inhibitors of Yes1 kinase: Counter Assay (AID 686950);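 further: no kinase present so only ADP-Glo detection of a fixed ADP amount is tested; luminescence from ADP-Glo reporting ADP in a fixed ATP and ADP mixture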
# In short: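 No kinase present; 0.08 mM ATP + 0.02 mM ADP in 50 mM Tris pH 7.5, 10 mM MgCl2, 150 mM NaCl, 1 mM DTT; 20 min compound preincubation, 60 min RT, ADP-Glo luminescence, normalized to ATP/ADP (max) and ATP-only (min).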
# [3] = qHTS profiling for inhibitors of Plasmodium falciparum (3D7) proliferation (AID 743322; call rule not given here;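 further: infected erythrocytes exposed to compound for 72 h before lysis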); conditions: P. falciparum 3D7 proliferation; at 28.7 µM (top of the series) unless noted
# In short: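 Parasite DNA was quantified by SYBR Green I fluorescence (ex 485, em 535 nm) after overnight lysis in saponin/Triton buffer at room temperature. Cultures at 0.3% parasitemia and 2.5% hematocrit were first exposed to compound for 72 h at 37 C; signals were normalised to artemisinin (0.29 uM) and vehicle wells.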
# [4] = qHTS profiling for inhibitors of Plasmodium falciparum (DD2) proliferation (AID 743323; call rule not given here); conditions: lower = more inhibition; at 28.7 µM (top of the series) unless noted
# In short: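 SYBR Green fluorescence (ex 485, em 535 nm) of lysed cultures gives parasite DNA content; wells normalized to artemisinin (0.29 uM) and DMSO controls. Infected red cells: 0.3% parasitemia, 2.5% hematocrit, 72 h, 37 C.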
# [5] = qHTS Assay for Identifying Gametocytocidal Compounds (AID 743244); further: potency means the concentration at half of the fitted maximal effect;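 on max response: actives lower the fluorescent signal which means gametocytes are killed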; conditions: P. falciparum 3D7 stage III-V gametocytes, alamarBlue, 72 h; max response: stronger effect = lower value
# In short: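 Stage III–V gametocytes of P. falciparum 3D7 were seeded at 20,000 cells/well onto pre-dispensed compounds. After 72 h, 37 °C, 5% CO2, alamarBlue was added for another 24 h.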
# [6] = qHTS for compounds that reverse cellular toxicity of Amyloid beta (A-beta) peptide in yeast: LOPAC Validation Assay (AID 720559)
# In short: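 Here, A-beta-toxic yeast grow with test compounds at 30 C for 48 hr before optical density at 600 nm is recorded; data are normalized against DMSO and the FeCl3-clioquinol control.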
# [7] = qHTS for Activators of Parkin Expression: LOPAC Validation Assay (NLuc Reporter) (AID 720572)
# In short: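 NLuc signal, read 10 min after reagent and following a prior FLuc read, is normalized to DMSO (0) and positive controls (100%). Cells: neuronal Parkin-promoter coincidence reporter line; compounds tested 7-point, 24 h, 37 C, 5% CO2.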
# [8] = qHTS for Activators of Parkin Expression: LOPAC Validation Assay (FLuc Reporter) (AID 720573)
# In short: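 Readout is FLuc luminescence from neuronal reporter cells (Parkin promoter, FLuc plus NLuc) after 24 h compound exposure in dose response. Values normalized to neutral DMSO and positive-control compounds.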
# [9] = target: T1, Hexokinase-4 (Homo sapiens) + Glucokinase regulatory protein (Homo sapiens) (UniProt P35557+Q14397); assay: qHTS assay for inhibitors of recombinant human GCK-GKRP interaction: Diaphorase-coupled assay (AID 743205)
# T1 sequence (P35557 whole entry, looked up): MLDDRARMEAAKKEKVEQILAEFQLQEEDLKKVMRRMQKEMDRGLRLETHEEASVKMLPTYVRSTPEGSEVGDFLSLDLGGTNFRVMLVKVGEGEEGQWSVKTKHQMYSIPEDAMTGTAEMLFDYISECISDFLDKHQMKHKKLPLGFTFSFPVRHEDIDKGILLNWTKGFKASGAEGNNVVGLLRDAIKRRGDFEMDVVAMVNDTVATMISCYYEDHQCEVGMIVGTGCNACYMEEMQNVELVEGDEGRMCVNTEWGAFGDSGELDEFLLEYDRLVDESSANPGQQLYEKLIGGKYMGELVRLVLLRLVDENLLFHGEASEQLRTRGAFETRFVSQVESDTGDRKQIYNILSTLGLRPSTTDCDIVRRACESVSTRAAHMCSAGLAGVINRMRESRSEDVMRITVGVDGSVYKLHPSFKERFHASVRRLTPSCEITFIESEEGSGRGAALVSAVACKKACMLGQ
# T1 sequence (Q14397 whole entry, looked up): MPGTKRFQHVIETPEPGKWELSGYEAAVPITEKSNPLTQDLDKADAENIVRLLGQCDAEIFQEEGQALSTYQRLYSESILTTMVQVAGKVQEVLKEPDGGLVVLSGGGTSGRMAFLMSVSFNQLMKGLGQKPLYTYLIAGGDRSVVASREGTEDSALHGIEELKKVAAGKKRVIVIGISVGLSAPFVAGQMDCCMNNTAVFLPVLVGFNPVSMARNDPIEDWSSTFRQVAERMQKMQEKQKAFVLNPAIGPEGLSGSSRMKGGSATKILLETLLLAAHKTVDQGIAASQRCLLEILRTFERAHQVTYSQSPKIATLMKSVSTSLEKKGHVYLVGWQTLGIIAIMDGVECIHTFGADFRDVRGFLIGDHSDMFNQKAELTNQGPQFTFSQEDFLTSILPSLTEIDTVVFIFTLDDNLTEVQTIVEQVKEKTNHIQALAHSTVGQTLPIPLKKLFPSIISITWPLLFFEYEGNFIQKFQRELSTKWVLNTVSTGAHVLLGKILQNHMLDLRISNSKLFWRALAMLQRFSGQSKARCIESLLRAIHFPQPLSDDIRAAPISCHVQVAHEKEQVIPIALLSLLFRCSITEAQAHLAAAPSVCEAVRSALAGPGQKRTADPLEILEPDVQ
# In short: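 Signal derives from resorufin generated by diaphorase, linked to GCK turnover of glucose (5 mM) and ATP (0.4 mM). Enzyme complex was added after a 20-minute compound preincubation and monitored for 30 minutes.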
# [10] = target: T1, Hexokinase-4 (Homo sapiens) + Glucokinase regulatory protein (Homo sapiens); assay: qHTS assay for inhibitors of recombinant human GCK-GKRP interaction: ADP-Glo assay (AID 743206)
# In short: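 Pin-transferred compounds meet a 15 nM GST-GCK/15 nM FLAG-GKRP/2 uM S6P mix (dispense concentrations). ATP is then added to 0.4 mM final with 5 mM glucose, and the reaction runs 60 min at room temperature. ADP is quantified luminescently.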
# [11] = target: T1, Hexokinase-4 (Homo sapiens) + Glucokinase regulatory protein (Homo sapiens); assay: qHTS assay for inhibitors of recombinant human GCK-GKRP interaction: HTRF assay (AID 743207)
# In short: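 Titration screening format: recombinant GST-GCK and FLAG-GKRP at 5 nM, S6P at 2 uM, labelled anti-tag antibodies, 60 min at RT, dual-wavelength HTRF readout.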
# [12] = target: Arylsulfatase A (Homo sapiens) (UniProt P15289); assay: qHTS screen for enhancers of Arylsulfatase A (ASA1): LOPAC Validation Assay (AID 720538); conditions: outcome: dose series up to 57.5 µM
# Arylsulfatase A (Homo sapiens), sequence (P15289 whole entry, looked up): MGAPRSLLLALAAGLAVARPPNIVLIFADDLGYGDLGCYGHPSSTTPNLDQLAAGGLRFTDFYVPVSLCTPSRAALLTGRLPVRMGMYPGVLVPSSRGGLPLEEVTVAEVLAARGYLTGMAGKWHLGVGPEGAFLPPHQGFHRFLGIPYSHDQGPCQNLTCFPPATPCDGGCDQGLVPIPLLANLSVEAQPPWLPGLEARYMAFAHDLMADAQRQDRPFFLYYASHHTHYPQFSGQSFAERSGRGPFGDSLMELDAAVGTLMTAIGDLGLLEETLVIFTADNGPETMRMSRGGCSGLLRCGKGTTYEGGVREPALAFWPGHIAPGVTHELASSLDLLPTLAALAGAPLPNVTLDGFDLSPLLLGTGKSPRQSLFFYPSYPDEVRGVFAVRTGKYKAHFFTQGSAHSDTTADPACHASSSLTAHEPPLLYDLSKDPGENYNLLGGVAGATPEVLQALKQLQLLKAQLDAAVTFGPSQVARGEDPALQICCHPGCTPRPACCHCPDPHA
# In short: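 Cell-based enhancement test: residual ASA activity in SV40-transformed I179S patient fibroblasts is measured by pNCS turnover (0.5mM final, 14h, room temperature) following 48h compound incubation; higher fluorescence indicates activation.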
smiles,measurement,setting,value
COc1ccc(-c2ccc3c(N4CCOC[C@H]4C)nc(N4CCOC[C@H]4C)nc3n2)cc1CO,Potency,[1],inactive
same,outcome,[2],inactive
same,remaining parasite growth % (stronger effect = lower value),[3],15.5%
same,"activity, percent of control",[4],19.8%
N#CC[C@H](C1CCCC1)n1cc(-c2ncnc3[nH]ccc23)cn1,outcome,[2],inactive
same,max response,[5],2.34% (inactive)
same,remaining parasite growth % (stronger effect = lower value),[3],57.9%
same,"activity, percent of control",[4],48.8%
Cc1cccc(-c2nn(C(=S)Nc3ccccc3)cc2-c2ccnc3ccccc23)n1,Potency,[1],2.44 µM (active)
same,outcome,[2],inactive
same,remaining parasite growth % (stronger effect = lower value),[3],91.2%
same,"activity, percent of control",[4],87.9%
CCn1c(-c2nonc2N)nc2c(C#CC(C)(C)O)ncc(OC[C@H]3CCCNC3)c21,outcome,[2],inactive
same,Potency,[5],23.5 µM (active)
same,remaining parasite growth % (stronger effect = lower value),[3],5.66%
same,"activity, percent of control",[4],2.74%
CCOc1cc(N2CCC(O)CC2)ccc1Nc1ncc2c(n1)N(C)c1ccccc1C(=O)N2C,Potency,[1],inactive
same,outcome,[2],inactive
same,remaining parasite growth % (stronger effect = lower value),[3],6.85%
same,"activity, percent of control",[4],1.46%
COc1cc2c(cc1OC)CN(CCc1ccc(NC(=O)c3cccc4c(=O)c5cccc(OC)c5[nH]c34)cc1)CC2,Potency,[1],inactive
same,outcome,[2],inactive
same,remaining parasite growth % (stronger effect = lower value),[3],-0.733%
same,"activity, percent of control",[4],0.466%
COc1ccc(-c2ccc3c(N4CCOCC4)nc(N4C[C@@H](C)O[C@@H](C)C4)nc3n2)cc1CO,Potency,[1],inactive
same,outcome,[2],inactive
same,remaining parasite growth % (stronger effect = lower value),[3],20.8%
same,"activity, percent of control",[4],25.3%
CCC(=O)N[C@H]1CC[C@H](C(=O)N(C)c2ccc(-c3nc4ccccc4o3)cc2)C1,outcome,[2],inactive
same,max response,[5],65.6% (inactive)
same,remaining parasite growth % (stronger effect = lower value),[3],58.5%
same,"activity, percent of control",[4],55.3%
NCCc1ccc(O)c(O)c1,outcome,[6],inactive
same,Potency,[7],inactive
same,outcome,[8],inactive
same,outcome,[9],inactive
same,outcome,[10],inactive
same,outcome,[11],inactive
CN1CCN(CCCN2c3ccccc3Sc3ccc(C(F)(F)F)cc32)CC1,outcome,[12],inactive
same,outcome,[6],inactive
same,Potency,[7],inactive
same,outcome,[8],inactive
same,outcome,[9],inactive
same,outcome,[11],inactive
same,Potency,[5],3.16 µM (active)
CCCCNc1cc(C(=O)O)cc(S(N)(=O)=O)c1Oc1ccccc1,outcome,[12],inactive
same,outcome,[6],inactive
same,Potency,[7],inactive
same,outcome,[8],inactive
same,outcome,[9],inactive
same,outcome,[11],inactive
same,max response,[5],-3.91% (inactive) and 1.19% (inactive)
CCn1cc(C(=O)O)c(=O)c2cc(F)c(N3CCNC(C)C3)c(F)c21 (configuration not stated),outcome,[12],inactive
same,outcome,[6],inactive
same,Potency,[7],inactive
same,outcome,[8],inactive
same,outcome,[9],inactive
same,outcome,[11],inactive
same,max response,[5],19.5% (inactive) and 11.6% (inactive) and 13.2% (inactive)
OC(CCN1CCCCC1)(c1ccccc1)C1CC2C=CC1C2 (configuration not stated),outcome,[12],inactive
same,outcome,[6],inactive
same,Potency,[7],inactive
same,outcome,[8],inactive
same,outcome,[9],inactive
same,outcome,[11],inactive
same,max response,[5],-9.9% (inactive)
Cc1ccc(-n2nc(C(C)(C)C)cc2NC(=O)Nc2ccc(OCCN3CCOCC3)c3ccccc23)cc1,outcome,[2],inactive
same,Potency,[5],12.6 µM (active)
same,remaining parasite growth % (stronger effect = lower value),[3],24.3%
same,"activity, percent of control",[4],14.4%
NCCCC(N)(C(=O)O)C(F)F (configuration not stated),outcome,[12],inactive
same,outcome,[6],inactive
same,Potency,[7],inactive
same,outcome,[8],inactive
same,outcome,[9],inactive
same,outcome,[11],inactive
same,max response,[5],5.66% (inactive) and 8.03% (inactive)
CC1(C)CNc2cc(NC(=O)c3cccnc3NCc3ccncc3)ccc21,outcome,[2],inactive
same,max response,[5],-7.52% (inactive)
same,remaining parasite growth % (stronger effect = lower value),[3],70.1%
same,"activity, percent of control",[4],68.6%
CO[C@@H]1[C@H](N(C)C(=O)c2ccccc2)C[C@H]2O[C@]1(C)n1c3ccccc3c3c4c(c5c6ccccc6n2c5c31)C(=O)NC4,Potency,[5],5.9 µM (active)
